A short description of assay [1]: Nuclear factor erythroid 2-related factor 2/antioxidant responsive element (Nrf2/ARE) small molecule agonists: qHTS cell viability counter screen in human keratinocytes (AID 1919968; active = well fitted curve in the direction sought with a large enough effect in the repeat runs; an effect the other way counts as inactive or inconclusive; note: nearly all actives have a fitted effect of over 55% in size). A digest of the protocol: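 Seed 1,500 KeratinoSens cells per well, then incubate 5 h at 37 C/5% CO2. Add compounds in DMSO and incubate 23 h. Add CellTiter-Fluor, wait 1 h and read fluorescence.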
(In general: Quantitative high-throughput screening tests each substance at several concentrations.)

Assay [2] in a line: Nuclear factor erythroid 2-related factor 2/antioxidant responsive element (Nrf2/ARE) small molecule agonists: luciferase reporter gene qHTS assay in human keratinocytes (AID 1919969; note: nearly all actives have a fitted effect of over 35% in size; note: potency is the fitted concentration of half-maximal effect). (A reporter such as luciferase makes a cellular process visible.)
Assay [3] deals with Gonadotropin-releasing hormone receptor (Homo sapiens) (UniProt P30968). In words: Human gonadotropin-releasing hormone receptor (GnRHR) small molecule agonists, calcium flux assay in GnRHR-HEK293 cells (AID 1920063). Note: nearly all actives have a fitted effect of over 35% in size. The method, boiled down:
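Cells: HEK293 stably expressing human GnRHR. Steps: overnight (18 h) culture, 1 h calcium dye loading at 37 C, compound addition, kinetic fluorescence read at 480/540 nm. Each compound tested at 15 concentrations in triplicate.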
(A change in cytosolic calcium serves as a functional read-out for many receptors and channels.)

The target of assay [4] is KiSS-1 receptor (Homo sapiens) (UniProt Q969F8). In words: Human kisspeptin (KISS1R) small molecule agonists, calcium flux assay in KISS1R-HEK293 cells (AID 1920064; active = well fitted curve in the direction sought with a large enough effect in the repeat runs; an effect the other way counts as inactive or inconclusive). A digest of the protocol:
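Cells plated and incubated 18 h; dye added, 1 h at 37 C; compounds in DMSO pinned in; signal read at 480/540 nm every second for 3 min. Each compound tested at 15 concentrations in triplicate.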

Assay [5] in a line: G protein-coupled receptor (GPCR) small molecule agonists, calcium flux assay: HEK293 wild type cell line counter screen (AID 1920065). A digest of the protocol: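 Counter-screen of the Tox21 10K library for non-specific calcium release: dye-loaded cells received compounds in DMSO and were monitored by kinetic fluorescence (480/540 nm, 3 min). Fifteen concentrations, run in triplicate.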

Assay [6] is described as follows: p53 small molecule agonists, cell-based qHTS assay with rat liver microsomes (AID 1963578). The method, boiled down:
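p53RE-bla cells, 4,000/well, pre-incubated 5 h, then given compounds plus rat liver microsomes (0.5 mg/mL final) and NADPH (0.5 mg/mL final). Incubation 16 h at 37 C; beta-lactamase reporter read by LiveBLAzer fluorescence after 2 h at room temperature.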

Assay [7] in a line: p53 small molecule agonists, cell-based qHTS assay with human liver microsomes: qHTS cell viability counter screen (AID 1963579). Note: nearly all actives have a fitted effect of over 45% in size. A digest of the protocol:
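p53RE-bla cells, 4,000/well, dosed 5 hours after plating, with human liver microsomes (0.5 mg/mL final) plus NADPH (0.5 mg/mL final), 16 hours at 37 C. Viability read as CellTiter-Glo luminescence after 30 min at room temperature.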

Assay [8] in a line: p53 small molecule agonists, cell-based qHTS assay with rat liver microsomes: qHTS cell viability counter screen (AID 1963580). Note: nearly all actives have a fitted effect of over 45% in size. A digest of the protocol:
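Intracellular ATP, by CellTiter-Glo luminescence, defines viability. HCT-116 p53RE-bla cells, 4,000 per well, were compound-treated in the presence of rat liver microsomes and NADPH for 16 h at 37 C.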

Assay [9] in a line: p53 small molecule agonists, cell-based qHTS assay: qHTS cell viability counter screen (AID 1963581). Note: nearly all actives have a fitted effect of over 45% in size. A digest of the protocol:
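Cells: HCT-116 with p53 response element-driven beta-lactamase. Treatment: 16 h, 37 C, compounds in DMSO. Read: CellTiter-Glo luminescence after 30 min RT.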

Assay [10] in a line: p53 small molecule agonists, cell-based qHTS assay (AID 1963582; active = well fitted activation curve with a large enough effect in the signal ratio in the repeat runs, not every such curve was filed as active; the % refers to the signal ratio). The method, boiled down:
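Quantitative HTS in p53RE-bla cells: after a 5 h settling period, compounds delivered in DMSO were left on cells for 16 h at 37 C, and reporter induction was measured as fluorescence following 2 h substrate loading.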

Assay [11] has as its target 5-hydroxytryptamine receptor 2A (Homo sapiens) (UniProt P28223). In words: 5-hydroxytryptamine receptor 2A (HTR2A) small molecule antagonists, cell-based qHTS assay (AID 1963586). Note: nearly all actives have a fitted effect of over 45% in size. Note: potency is the fitted concentration of half-maximal effect. The method, boiled down:
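Antagonist-mode intracellular calcium assay: DOI (4 nM) added after 5 min compound pre-incubation at room temperature to dye-loaded HTR2A-CHO cells. Fluorescence followed for 3 min, sampled every second.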

For assay [12] the target is unchanged. In words: 5-hydroxytryptamine receptor 2A (HTR2A) small molecule agonists, cell-based qHTS assay (AID 1963587). Note: nearly all actives have a fitted effect of over 30% in size. The method, boiled down: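 Kinetic calcium-flux fluorescence (2 min, 1 sec intervals) after compound addition in agonist mode. HTR2A-CHO cells were cultured 18 h, then dye-loaded 1 h at 37 C.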
Assay [13] concerns the target Muscarinic acetylcholine receptor M1 (Homo sapiens) (UniProt P11229). In words: Cholinergic receptor muscarinic 1 (CHRM1) small molecule antagonists, cell-based qHTS assay (AID 1963588). Note: nearly all actives have a fitted effect of over 40% in size. A digest of the protocol: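 CHRM1-CHO calcium-flux assay, antagonist mode. Cells were seeded 18 h, dye-loaded 1 h at 37 C and given compound for 5 min at RT, then acetylcholine was added at 50nM. FDSS fluorescence was read 3 min; 15 concentrations, three runs.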

Assay [14] has the same target. The assay is described as follows: Cholinergic receptor muscarinic 1 (CHRM1) small molecule agonists, cell-based qHTS assay (AID 1963589). Note: nearly all actives have a fitted effect of over 35% in size. The method, boiled down:
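Agonist-mode qHTS in CHO cells stably carrying human muscarinic M1. Intracellular calcium is tracked by fluorescence every second after compound transfer; each compound runs at 15 concentrations in three independent runs.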

Assay [15] in a line: cAMP Responsive Elements (CRE) small molecule antagonists, cell-based qHTS assay (AID 1963591; active = well fitted inhibition curve with a large enough effect in the signal ratio in the repeat runs, not every such curve was filed as active; the % refers to the signal ratio). The method, boiled down:
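Antagonist mode: test compounds are co-incubated with the adenylyl cyclase activator NKH477 (0.25 uM final) on CRE-bla HEK293T cells for 3 h at 37 °C, followed by LiveBLAzer substrate loading.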

Assay [16] concerns the target Beta-2 adrenergic receptor (Homo sapiens) (UniProt P07550). The assay is described as follows: Adrenergic beta2 receptor (ADRB2) small molecule antagonists, cell-based qHTS assay (AID 1963592). Note: series mostly up to about 92 µM; nearly all actives have a fitted effect of over 50% in size. A digest of the protocol:
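Cells (CHO, stable ADRB2 overexpression) incubated 18-20hr at 37C; compounds added from DMSO; agonist mix (1nM isoproterenol, 100uM IBMX, 25uM Ro-20-1724) added; 0.5hr RT; d2-cAMP and anti-cAMP-cryptate added; 1hr RT; 665/615 nm read.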

The target of assay [17] is D(2) dopamine receptor (Homo sapiens) (UniProt P14416). In words: Dopamine D2 receptor (DRD2) small molecule agonists, cell-based qHTS assay (AID 1963594). Note: nearly all actives have a fitted effect of over 35% in size. A digest of the protocol:
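cAMP accumulation in DRD2-HEK293 cells measured by HTRF after 1 h detection; compounds added 10 min before NKH477 (200nM […]) forskolin-analogue stimulation, 30 min at room temperature, with Ro20-1724 present at 0.1 mM final.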

Assay [18] is described as follows: cAMP Responsive Elements (CRE) small molecule agonists, cell-based qHTS assay (AID 1963590). A digest of the protocol:
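Agonist mode qHTS in CRE-bla HEK 293T cells: compounds dosed from DMSO for 3 h at 37 C/5% CO2, followed by LiveBLAzer B/G FRET substrate for 2 h at room temperature.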

Assay [19] concerns the target Beta-2 adrenergic receptor (Homo sapiens) (UniProt P07550). In words: Adrenergic beta2 receptor (ADRB2) small molecule agonists, cell-based qHTS assay (AID 1963593).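 Note: CHO cells stably overexpressing human ADRB2.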 A digest of the protocol: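 CHO cells stably over-expressing ADRB2 were plated overnight at 37C, then dosed with compounds plus a stimulation mix containing 100uM IBMX and 25uM Ro-20-1724 for 0.5hr at room temperature. cAMP was measured by HTRF competition, 1hr.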

For assay [20], the target named is D(2) dopamine receptor (Homo sapiens) (UniProt P14416). In words: Dopamine D2 receptor (DRD2) small molecule antagonists, cell-based qHTS assay (AID 1963595; active = well fitted inhibition curve with a large enough effect in the signal ratio in the repeat runs, with a control signal flat; the % refers to the signal ratio). The method, boiled down:
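HTRF cAMP read-out at 665 and 620 nm emission (340 nm excitation). Antagonist mode: compounds were tested against 12 nM quinpirole in DRD2-HEK293 cells, with 200 nM NKH477 raising cAMP and 0.1 mM Ro20-1724 blocking its breakdown.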

This passage reports Potency results from PubChem BioAssay (Tox21).

Molecules are shown by their SMILES. Records with an inconclusive call do not appear. Active and inactive are the calls of the source. Unless noted, calls come from the whole dose curve.

Gonadotropin-releasing hormone receptor (Homo sapiens), sequence (P30968 whole entry, looked up): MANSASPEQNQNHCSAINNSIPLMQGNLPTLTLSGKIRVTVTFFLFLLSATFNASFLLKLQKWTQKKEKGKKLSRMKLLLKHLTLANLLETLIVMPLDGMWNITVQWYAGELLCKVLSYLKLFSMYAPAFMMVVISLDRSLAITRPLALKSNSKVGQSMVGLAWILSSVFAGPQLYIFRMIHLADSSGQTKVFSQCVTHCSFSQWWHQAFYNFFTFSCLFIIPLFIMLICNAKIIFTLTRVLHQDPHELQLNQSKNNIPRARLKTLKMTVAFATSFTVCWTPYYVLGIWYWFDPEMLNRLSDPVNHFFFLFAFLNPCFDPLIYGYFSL
Muscarinic acetylcholine receptor M1 (Homo sapiens), sequence (P11229 whole entry, looked up): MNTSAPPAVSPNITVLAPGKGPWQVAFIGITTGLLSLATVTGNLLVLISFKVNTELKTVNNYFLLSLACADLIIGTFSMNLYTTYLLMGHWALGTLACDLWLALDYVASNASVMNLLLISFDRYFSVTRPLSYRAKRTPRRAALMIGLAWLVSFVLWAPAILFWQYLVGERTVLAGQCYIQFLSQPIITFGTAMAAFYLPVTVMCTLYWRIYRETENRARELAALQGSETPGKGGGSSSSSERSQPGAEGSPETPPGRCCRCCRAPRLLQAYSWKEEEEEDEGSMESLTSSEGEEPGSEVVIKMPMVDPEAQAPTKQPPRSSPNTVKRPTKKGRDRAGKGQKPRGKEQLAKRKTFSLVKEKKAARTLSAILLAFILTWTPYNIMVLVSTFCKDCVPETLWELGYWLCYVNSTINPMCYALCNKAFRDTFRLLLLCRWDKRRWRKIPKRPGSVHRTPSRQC
Beta-2 adrenergic receptor (Homo sapiens), sequence (P07550 whole entry, looked up): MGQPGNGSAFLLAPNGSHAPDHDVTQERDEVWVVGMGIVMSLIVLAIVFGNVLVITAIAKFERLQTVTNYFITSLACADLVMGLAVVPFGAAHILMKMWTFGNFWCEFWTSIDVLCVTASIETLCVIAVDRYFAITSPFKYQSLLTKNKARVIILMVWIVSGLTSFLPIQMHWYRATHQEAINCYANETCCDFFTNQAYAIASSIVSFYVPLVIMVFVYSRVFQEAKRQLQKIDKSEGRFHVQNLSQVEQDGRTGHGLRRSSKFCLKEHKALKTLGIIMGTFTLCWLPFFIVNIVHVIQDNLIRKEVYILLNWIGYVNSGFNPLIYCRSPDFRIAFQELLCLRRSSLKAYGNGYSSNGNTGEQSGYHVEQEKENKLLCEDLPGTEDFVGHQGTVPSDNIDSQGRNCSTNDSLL
KiSS-1 receptor (Homo sapiens), sequence (Q969F8 whole entry, looked up): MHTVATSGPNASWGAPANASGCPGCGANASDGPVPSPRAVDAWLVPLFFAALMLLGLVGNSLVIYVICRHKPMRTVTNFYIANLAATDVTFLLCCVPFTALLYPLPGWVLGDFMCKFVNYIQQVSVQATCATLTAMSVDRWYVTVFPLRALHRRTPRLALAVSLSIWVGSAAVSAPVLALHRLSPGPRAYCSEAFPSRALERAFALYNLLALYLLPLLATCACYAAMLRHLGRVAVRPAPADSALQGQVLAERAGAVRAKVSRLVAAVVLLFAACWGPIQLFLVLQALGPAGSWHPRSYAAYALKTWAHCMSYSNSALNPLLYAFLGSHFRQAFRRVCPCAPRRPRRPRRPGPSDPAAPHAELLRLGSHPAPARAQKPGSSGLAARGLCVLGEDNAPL
D(2) dopamine receptor (Homo sapiens), sequence (P14416 whole entry, looked up): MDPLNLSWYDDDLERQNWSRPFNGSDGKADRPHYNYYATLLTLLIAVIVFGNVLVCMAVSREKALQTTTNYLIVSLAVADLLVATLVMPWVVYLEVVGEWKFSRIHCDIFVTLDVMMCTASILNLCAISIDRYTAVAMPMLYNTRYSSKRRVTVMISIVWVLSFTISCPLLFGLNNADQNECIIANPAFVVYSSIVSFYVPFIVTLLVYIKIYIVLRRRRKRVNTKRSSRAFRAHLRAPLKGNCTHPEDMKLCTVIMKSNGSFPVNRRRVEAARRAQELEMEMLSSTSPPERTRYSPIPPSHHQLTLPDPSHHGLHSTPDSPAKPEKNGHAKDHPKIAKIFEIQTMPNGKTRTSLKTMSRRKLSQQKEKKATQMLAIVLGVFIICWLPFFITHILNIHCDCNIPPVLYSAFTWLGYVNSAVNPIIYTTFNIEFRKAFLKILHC
5-hydroxytryptamine receptor 2A (Homo sapiens), sequence (P28223 whole entry, looked up): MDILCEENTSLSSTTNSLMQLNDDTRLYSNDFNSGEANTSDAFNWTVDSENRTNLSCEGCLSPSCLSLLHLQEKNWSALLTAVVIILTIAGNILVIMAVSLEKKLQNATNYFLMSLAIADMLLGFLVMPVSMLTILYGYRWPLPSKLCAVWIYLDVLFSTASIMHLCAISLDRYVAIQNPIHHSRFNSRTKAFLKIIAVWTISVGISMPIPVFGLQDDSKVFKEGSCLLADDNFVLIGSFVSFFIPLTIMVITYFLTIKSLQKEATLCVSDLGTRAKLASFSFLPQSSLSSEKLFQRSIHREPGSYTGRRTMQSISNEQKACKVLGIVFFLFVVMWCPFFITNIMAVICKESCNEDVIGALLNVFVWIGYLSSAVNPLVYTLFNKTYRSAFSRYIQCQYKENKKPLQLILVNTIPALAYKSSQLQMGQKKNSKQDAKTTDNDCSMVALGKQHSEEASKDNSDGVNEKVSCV

On to `C[C@@H]1C[C@H]2[C@@H]3CCC4=CC(=O)C=C[C@]4(C)[C@@]3(Cl)[C@@H](O)C[C@]2(C)[C@@]1(OC(=O)c1ccco1)C(=O)CCl`, for which the Potency entry in [1], in [2], in assay [3], in assay [4], in assay [5] and in [6] was “inactive” each time. The Potency result in [7], in assay [8], in assay [9], in assay [10], in assay [11] and in assay [12] was “inactive” each time. The Potency entry in assay [13], in [14], in assay [15], in assay [16] and in assay [17] was “inactive” each time.

Turning to `C=C(C)C1CCC(C)(O)CC1` (stereo not given), the Potency result in [1], in assay [2], in assay [3], in [4], in assay [5] and in [6] was “inactive” each time. Besides, the Potency result in assay [7], in assay [8], in [9], in assay [10], in assay [11] and in [12] was “inactive” each time. Moreover, the Potency entry in assay [13], in assay [18], in assay [15], in [16], in [19] and in [17] was “inactive” in each case.

Take `NC(CSCC(=O)O)C(=O)O` (stereo not given): the Potency result in assay [1], in assay [2], in assay [3], in assay [4], in assay [5] and in assay [6] was “inactive” each time. Further, the Potency entry in assay [7], in [8], in assay [9], in assay [10], in [11] and in assay [14] was “inactive” each time. Also, the Potency result in assay [18], in assay [15], in assay [16], in assay [17] and in assay [20] was “inactive” in each case.

Regarding `O=C(O)C1(C(=O)Nc2ccc(Cl)cc2Cl)CC1`, the Potency entry in assay [1], in assay [2], in assay [3], in assay [4], in assay [5] and in assay [6] was “inactive” each time. Further, the Potency result in [7], in assay [8], in assay [9], in assay [12], in assay [13] and in assay [14] was “inactive” each time. Besides, the Potency entry in [16] and in [20] was “inactive” in each case. In assay [11], the Potency was 33.4 µM (active).

Regarding `CCC[C@@H]1C[C@@H](C(=O)N[C@@H]([C@H]2O[C@H](SC)[C@H](O)[C@@H](O)[C@H]2O)[C@@H](C)O)N(C)C1`, the Potency entry in assay [1], in [2], in assay [3], in assay [4], in assay [5] and in assay [6] was “inactive” each time. In addition, the Potency result in assay [7], in assay [8], in assay [9], in assay [10], in assay [18] and in assay [15] was “inactive” throughout. The Potency result in assay [16], in [19], in assay [17] and in assay [20] was “inactive” each time.

Regarding `CC(C)N1C(=O)c2ccccc2C1=O`, the Potency result in assay [1], in assay [2], in assay [3], in assay [4], in assay [5] and in [6] was “inactive” in each case. In addition, the Potency result in assay [7], in assay [8], in assay [9], in assay [10], in assay [11] and in assay [12] was “inactive” each time. Moreover, the Potency entry in assay [13], in [14], in assay [18], in [16], in assay [19] and in assay [17] was “inactive” each time. Further, the Potency entry in [20] was “inactive”.

Consider `CCCCN`, for which the Potency entry in [1], in assay [3], in assay [4], in assay [5], in assay [6] and in assay [7] was “inactive” in each case. For the same compound, the Potency result in assay [8], in assay [9], in assay [10], in assay [11], in assay [12] and in [13] was “inactive” in each case. Besides, the Potency result in assay [14], in [18], in assay [15], in assay [17] and in assay [20] was “inactive” throughout. The Potency in assay [2] is 36.3 µM (active).
